Consider 17 molecules from ChEMBL document CHEMBL1961873, “Compounds: GSK PKIS; Assays: Nanosyn kinase panel” (2012).

Molecules are shown by their SMILES.

Assay [1] has as its target Death-associated protein kinase 1 (Homo sapiens) (UniProt P53355). As to conditions: at 1 µM.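 Further: each value is a mean inhibition figure.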
Assay [2] has as its target T1, Serine/threonine-protein kinase DCLK2 (Homo sapiens) (UniProt Q8N568).
T1 sequence (whole entry): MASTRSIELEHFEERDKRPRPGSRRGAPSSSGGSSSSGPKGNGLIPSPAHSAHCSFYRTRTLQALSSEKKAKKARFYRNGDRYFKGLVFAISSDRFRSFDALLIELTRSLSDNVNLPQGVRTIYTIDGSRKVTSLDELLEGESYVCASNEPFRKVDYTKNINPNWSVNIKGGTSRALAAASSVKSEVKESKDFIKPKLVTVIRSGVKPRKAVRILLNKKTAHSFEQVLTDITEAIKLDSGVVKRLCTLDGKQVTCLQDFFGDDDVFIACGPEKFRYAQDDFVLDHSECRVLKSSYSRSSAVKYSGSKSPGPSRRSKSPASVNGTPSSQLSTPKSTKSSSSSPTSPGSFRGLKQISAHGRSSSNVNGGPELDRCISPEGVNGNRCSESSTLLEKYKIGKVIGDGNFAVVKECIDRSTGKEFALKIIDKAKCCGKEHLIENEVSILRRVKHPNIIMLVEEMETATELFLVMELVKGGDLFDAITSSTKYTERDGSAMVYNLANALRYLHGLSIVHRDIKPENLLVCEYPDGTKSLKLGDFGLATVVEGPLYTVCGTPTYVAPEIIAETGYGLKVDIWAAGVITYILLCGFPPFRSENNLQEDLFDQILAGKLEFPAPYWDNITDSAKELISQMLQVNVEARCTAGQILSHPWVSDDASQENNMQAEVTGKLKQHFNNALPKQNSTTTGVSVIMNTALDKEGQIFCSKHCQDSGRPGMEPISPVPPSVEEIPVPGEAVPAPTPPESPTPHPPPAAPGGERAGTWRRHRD
Particulars: at 0.1 µM.

Assay [3] addresses T1, Serine/threonine-protein kinase DCLK2 (Homo sapiens). As to conditions: at 1 µM.
Assay [4] concerns the target MAP kinase-activated protein kinase 2 (Homo sapiens) (UniProt P49137). Particulars: at 0.1 µM.
The target is the same in assay [5]. As to conditions: at 1 µM.
Assay [6] deals with MAP kinase-activated protein kinase 3 (Homo sapiens) (UniProt Q16644). As to conditions: at 0.1 µM.
Assay [7] has the same target. Particulars: at 1 µM.
The target in assay [8] is Serine/threonine-protein kinase MARK1 (Homo sapiens) (UniProt Q9P0L2). Particulars: at 0.1 µM.
For assay [9] the target is unchanged. Particulars: at 1 µM.
Assay [10] has as its target MAP/microtubule affinity-regulating kinase 3 (Homo sapiens) (UniProt P27448). As to conditions: at 0.1 µM.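 Further: mean percent inhibition of MARK3 kinase activity, measured within the GSK PKIS screening panel.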

MAP kinase-activated protein kinase 2 (Homo sapiens), sequence (P49137 whole entry, looked up): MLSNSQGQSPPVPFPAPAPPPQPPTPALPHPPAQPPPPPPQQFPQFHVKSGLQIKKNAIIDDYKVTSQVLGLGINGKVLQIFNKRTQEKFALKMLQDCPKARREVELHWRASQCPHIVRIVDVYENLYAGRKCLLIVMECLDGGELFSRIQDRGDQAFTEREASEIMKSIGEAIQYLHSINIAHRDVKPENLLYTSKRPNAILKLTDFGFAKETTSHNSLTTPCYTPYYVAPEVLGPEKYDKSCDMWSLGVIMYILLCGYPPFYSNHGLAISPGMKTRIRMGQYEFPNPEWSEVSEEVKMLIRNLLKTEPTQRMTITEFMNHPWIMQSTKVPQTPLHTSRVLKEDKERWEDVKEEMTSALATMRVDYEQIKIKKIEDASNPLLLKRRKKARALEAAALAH
Death-associated protein kinase 1 (Homo sapiens), sequence (P53355 whole entry, looked up): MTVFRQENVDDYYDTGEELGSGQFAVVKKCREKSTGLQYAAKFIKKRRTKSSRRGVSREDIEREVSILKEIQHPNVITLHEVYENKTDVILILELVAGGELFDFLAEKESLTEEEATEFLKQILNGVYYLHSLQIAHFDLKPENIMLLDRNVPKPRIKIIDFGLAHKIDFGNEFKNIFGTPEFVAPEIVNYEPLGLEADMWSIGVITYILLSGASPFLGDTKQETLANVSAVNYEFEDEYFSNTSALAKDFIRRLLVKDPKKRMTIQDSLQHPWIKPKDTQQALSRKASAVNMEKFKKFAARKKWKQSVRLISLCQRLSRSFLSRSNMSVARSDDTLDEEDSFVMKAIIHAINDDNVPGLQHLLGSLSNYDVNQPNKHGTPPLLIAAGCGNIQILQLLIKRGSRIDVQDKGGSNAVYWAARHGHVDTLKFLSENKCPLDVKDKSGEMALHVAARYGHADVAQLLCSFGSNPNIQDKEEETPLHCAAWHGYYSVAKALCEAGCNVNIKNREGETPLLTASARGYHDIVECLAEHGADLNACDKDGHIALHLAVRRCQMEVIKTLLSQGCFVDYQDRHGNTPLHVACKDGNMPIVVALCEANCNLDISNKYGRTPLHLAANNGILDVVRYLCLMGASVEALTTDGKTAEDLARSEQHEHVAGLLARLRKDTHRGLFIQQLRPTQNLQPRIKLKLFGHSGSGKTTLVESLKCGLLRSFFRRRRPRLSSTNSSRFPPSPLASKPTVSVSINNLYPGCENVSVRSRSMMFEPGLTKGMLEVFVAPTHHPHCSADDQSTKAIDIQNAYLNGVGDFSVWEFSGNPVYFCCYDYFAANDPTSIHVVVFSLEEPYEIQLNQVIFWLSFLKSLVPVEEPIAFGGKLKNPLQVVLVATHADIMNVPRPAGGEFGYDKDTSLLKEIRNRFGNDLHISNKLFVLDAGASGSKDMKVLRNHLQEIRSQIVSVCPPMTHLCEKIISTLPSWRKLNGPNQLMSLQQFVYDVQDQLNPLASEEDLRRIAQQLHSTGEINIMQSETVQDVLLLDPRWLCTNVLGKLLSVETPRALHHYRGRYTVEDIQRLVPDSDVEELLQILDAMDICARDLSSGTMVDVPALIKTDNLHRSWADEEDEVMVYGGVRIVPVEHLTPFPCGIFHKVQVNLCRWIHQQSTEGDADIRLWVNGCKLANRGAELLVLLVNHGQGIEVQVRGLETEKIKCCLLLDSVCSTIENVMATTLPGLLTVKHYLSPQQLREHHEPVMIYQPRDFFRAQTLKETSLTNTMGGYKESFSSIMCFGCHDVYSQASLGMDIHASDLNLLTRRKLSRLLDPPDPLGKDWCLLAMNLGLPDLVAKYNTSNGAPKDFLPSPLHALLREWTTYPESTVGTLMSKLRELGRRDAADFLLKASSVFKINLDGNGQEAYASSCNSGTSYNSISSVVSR
MAP kinase-activated protein kinase 3 (Homo sapiens), sequence (Q16644 whole entry, looked up): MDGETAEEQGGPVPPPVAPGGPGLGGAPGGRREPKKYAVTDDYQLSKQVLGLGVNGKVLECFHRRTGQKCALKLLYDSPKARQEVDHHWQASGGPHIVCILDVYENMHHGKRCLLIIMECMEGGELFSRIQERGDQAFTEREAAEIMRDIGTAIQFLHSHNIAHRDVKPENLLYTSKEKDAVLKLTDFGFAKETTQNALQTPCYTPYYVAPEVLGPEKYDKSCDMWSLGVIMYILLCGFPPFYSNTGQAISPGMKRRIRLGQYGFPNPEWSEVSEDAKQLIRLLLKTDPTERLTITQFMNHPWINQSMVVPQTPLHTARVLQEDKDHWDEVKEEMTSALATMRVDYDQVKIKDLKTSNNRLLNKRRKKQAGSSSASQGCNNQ
Serine/threonine-protein kinase MARK1 (Homo sapiens), sequence (Q9P0L2 whole entry, looked up): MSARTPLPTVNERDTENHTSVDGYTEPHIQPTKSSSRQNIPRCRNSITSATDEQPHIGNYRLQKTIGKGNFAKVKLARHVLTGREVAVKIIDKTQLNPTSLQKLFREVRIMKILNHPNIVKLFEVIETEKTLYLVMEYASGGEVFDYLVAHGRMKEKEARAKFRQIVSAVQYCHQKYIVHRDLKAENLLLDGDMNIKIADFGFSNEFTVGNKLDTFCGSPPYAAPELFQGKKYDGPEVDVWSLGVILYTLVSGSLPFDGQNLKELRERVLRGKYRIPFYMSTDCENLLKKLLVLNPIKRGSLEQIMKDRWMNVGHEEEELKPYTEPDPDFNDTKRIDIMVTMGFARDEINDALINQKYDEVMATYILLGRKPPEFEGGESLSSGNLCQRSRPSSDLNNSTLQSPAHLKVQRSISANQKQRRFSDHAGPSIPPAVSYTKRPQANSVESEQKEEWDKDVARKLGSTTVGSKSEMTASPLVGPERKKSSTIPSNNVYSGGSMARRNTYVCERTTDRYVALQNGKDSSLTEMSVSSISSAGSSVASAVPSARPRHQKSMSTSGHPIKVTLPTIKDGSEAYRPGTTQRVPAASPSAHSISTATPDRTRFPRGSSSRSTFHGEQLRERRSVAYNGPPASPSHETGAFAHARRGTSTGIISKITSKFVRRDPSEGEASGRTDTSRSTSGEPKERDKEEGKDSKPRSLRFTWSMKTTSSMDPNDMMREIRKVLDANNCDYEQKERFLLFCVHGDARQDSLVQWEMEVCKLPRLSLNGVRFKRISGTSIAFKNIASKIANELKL
MAP/microtubule affinity-regulating kinase 3 (Homo sapiens), sequence (P27448 whole entry, looked up): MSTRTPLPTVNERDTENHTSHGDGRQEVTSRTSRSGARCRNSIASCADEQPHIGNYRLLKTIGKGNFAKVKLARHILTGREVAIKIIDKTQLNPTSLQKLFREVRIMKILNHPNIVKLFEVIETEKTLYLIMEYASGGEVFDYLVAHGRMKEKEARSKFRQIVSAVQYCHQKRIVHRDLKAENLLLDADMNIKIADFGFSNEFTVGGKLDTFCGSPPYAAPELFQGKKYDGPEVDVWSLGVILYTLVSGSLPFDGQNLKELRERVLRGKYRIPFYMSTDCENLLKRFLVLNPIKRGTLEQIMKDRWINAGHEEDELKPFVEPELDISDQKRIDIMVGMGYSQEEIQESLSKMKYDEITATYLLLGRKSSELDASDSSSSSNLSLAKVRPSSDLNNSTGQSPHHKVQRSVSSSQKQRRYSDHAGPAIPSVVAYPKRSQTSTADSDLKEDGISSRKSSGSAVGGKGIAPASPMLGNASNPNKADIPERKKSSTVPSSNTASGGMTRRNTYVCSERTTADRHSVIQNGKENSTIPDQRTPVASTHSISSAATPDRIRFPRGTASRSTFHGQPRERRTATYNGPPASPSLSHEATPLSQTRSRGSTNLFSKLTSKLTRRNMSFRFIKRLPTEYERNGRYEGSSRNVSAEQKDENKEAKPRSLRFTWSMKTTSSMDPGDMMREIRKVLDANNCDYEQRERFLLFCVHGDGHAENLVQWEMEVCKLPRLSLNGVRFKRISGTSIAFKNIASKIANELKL

The term inhibition denotes the change of the read-out against control, counted positive when it falls. As to `COc1cccc(/C=N/Nc2ncnc3c2cnn3-c2cccc(OC)c2)c1`, the inhibition in assay [1] was -2.35%; in [2] it was -0.11%; in assay [3] it was 1.93%; in [4] it was 2.15%; in assay [5] it was 2.31%; in assay [6], 2.37%. Moreover, the inhibition in assay [7] is 2.33%; in assay [8] it was 0.69%; in assay [9] it was 2.26%; in assay [10], -0.24%.
With `NC(=O)c1cc(-c2ccc(F)cc2)cc(-c2ccncc2)c1N`, the inhibition in assay [1] was 1.25%; in assay [2], -0.12%; in assay [3] it was -0.85%; in assay [4] it was 2.21%; in assay [5], 1.35%; in assay [6] it was 4.03%. Besides, the inhibition in [7] turned out to be 5.82%; in assay [8], 2.29%; in [9] it was 4.17%; in assay [10], 3.27%.
Regarding `O=C1NC(=O)C(c2cccc(Cl)c2)=C1Nc1ccc(Cl)c(C(=O)O)c1`, the inhibition in assay [1] is 3.41%; in assay [2], 0.79%; in assay [3] it was -4.18%; in [4], 1.73%; in assay [5] it was 1.21%; in [6], 2.96%. Further, the inhibition stood at 3.57% in assay [7], 2.35% in assay [8], 3.49% in assay [9] and 3.32% in [10].
As for `NC(=O)Cc1ccccc1Oc1nccc(-c2c(-c3ccc(F)cc3)ncn2C2CCNCC2)n1`, the inhibition in assay [1] worked out at 4.92%; in [2], 0.97%; in assay [3], 0.45%; in [4], 0.74%; in assay [5], 0.89%; in [6], 13.4%. Further, the inhibition in [7] was found to be 28.7%; in [8] it was 2.13%; in assay [9] it was 4.3%; in assay [10], 9.03%.
Take `CS(=O)(=O)CCNCc1ccc(-c2ccc3ncnc(Nc4ccc(OCc5ccccc5)c(Br)c4)c3c2)o1`: the inhibition in assay [1] was 2.27%; in assay [2], -2.49%; in assay [3] it was -1.71%; in [4] it was 1.3%; in assay [5] it was 0.14%; in assay [6], 3.07%. The inhibition in assay [7] is 2.03%; in assay [8], 1.99%; in assay [9] it was 1.61%; in [10] it was 3.89%.
With `Clc1ccc(CNc2nccc(-c3cnn4ncccc34)n2)cc1`, the inhibition was 11.8% in [1]; -0.21% in [2]; -0.19% in assay [3]; 3.88% in assay [4]; 3.81% in assay [5]; 7.41% in assay [6]. Besides, the inhibition was 7.89% in assay [7], 1.55% in [8], 1.16% in assay [9] and 0.99% in assay [10].
On to `Cc1ccc(C(=O)NC2CCC2)cc1-c1ccc(C(=O)NCC2CC2)cc1`, for which the inhibition in [1] worked out at 4.36%; in assay [2] it was 0.61%; in assay [3], 4.16%; in [4], 1.17%; in assay [5] it was 0.94%; in [6], 5.84%. Also, the inhibition in [7] came out at 18.9%; in assay [8], 2.6%; in [9] it was 1.46%; in [10], 3.09%.
With `Fc1ccc(-c2ncn(C3CCNCC3)c2-c2ccnc(Oc3ccc(F)c(F)c3)n2)cc1`, the inhibition in [1] was 2.08%; in [2], -3.27%; in assay [3] it was -1.37%; in [4], 1.11%; in [5], 0.66%; in assay [6], 18.5%. For the same molecule, the inhibition in [7] came out at 31.3%; in [8] it was 2.93%; in assay [9] it was 4.99%; in [10] it was 3.47%.
For the molecule `N#Cc1ccc(Oc2nccc(-c3c(-c4ccc(F)cc4)ncn3C3CCNCC3)n2)cc1`, the inhibition is -0.22% in assay [1]; 1.3% in assay [2]; 3.06% in assay [3]; 1.77% in assay [4]; 1.32% in assay [5]; 13.9% in assay [6]. In addition, the inhibition in assay [7] turned out to be 30.8%; in [8] it was 0.23%; in assay [9], 3.06%; in assay [10], 1.6%.
Regarding `Cc1nnc(-c2ccc(C)c(-c3ccc(C(=O)NCc4ccc(Cl)cc4)cc3)c2)o1`, the inhibition is 1.9% in [1]; -1.39% in assay [2]; -8.11% in assay [3]; 1.41% in assay [4]; 0.78% in assay [5]; 5.02% in [6]. The inhibition in assay [7] turned out to be 15.7%; in assay [8], 2.82%; in assay [9], 4.92%; in assay [10], 0.14%.
Turning to `Cc1ccc(C(=O)NC(C)C)cc1-c1ccc(C(=O)NCC2CC2)cc1`, the inhibition is -2.3% in assay [1]; -3.07% in assay [2]; -1.07% in assay [3]; -1.44% in assay [4]; -1.8% in [5]; 0.42% in assay [6]. The inhibition was determined as 9.15% in assay [7], 0.27% in assay [8], 0.65% in assay [9] and 0.19% in assay [10].
On to `O=C(Nc1n[nH]c2cc(-c3cc(F)ccc3F)ccc12)C1CC1`, for which the inhibition is -0.43% in assay [1]; 1.87% in [2]; 0.55% in assay [3]; 1.65% in [4]; 1.03% in assay [5]; 3.84% in [6]. Moreover, the inhibition in assay [7] stood at 3.99%; in assay [8], 2.47%; in assay [9], 5.89%; in assay [10], 2.76%.
For the molecule `COc1cccc(-n2cnc3c(N/N=C/c4ccncc4)ncnc32)c1`, the inhibition in assay [1] is -2.81%; in assay [2], -3.07%; in [3], -0.03%; in assay [4], -0.39%; in assay [5] it was -0.48%; in assay [6], -0.9%. The inhibition is -2.07% in [7], 1.01% in assay [8], 6.09% in assay [9] and 1.08% in assay [10].
Turning to `COc1cc(Nc2ncc3c(C)nc(-c4cccc(C(F)(F)F)c4)n3n2)cc(OC)c1OC`, the inhibition is 1.2% in [1]; 0.76% in assay [2]; -1.04% in [3]; 1.86% in assay [4]; 2.09% in assay [5]; 4.68% in assay [6]. For the same molecule, the inhibition in assay [7] was 5.16%; in assay [8] it was 2.7%; in assay [9], 15.5%; in assay [10], 1.84%.
With `CCS(=O)(=O)c1ccc(OC)c(Nc2ncc(-c3cccc(-c4ccccc4F)c3)o2)c1`, the inhibition was -0.11% in assay [1]; 1.37% in [2]; -3.8% in assay [3]; 0.06% in [4]; -0.23% in assay [5]; 1.08% in assay [6]. The inhibition in assay [7] was 1.04%; in assay [8], 1.41%; in assay [9] it was 0.75%; in assay [10] it was -0.41%.
On to `COc1cc(Nc2ncc(-c3ccccc3)o2)cc(OC)c1OC`, for which the inhibition is 1.28% in [1]; -1.54% in assay [2]; 1.6% in assay [3]; -1.14% in assay [4]; -0.59% in assay [5]; -1.98% in assay [6]. Moreover, the inhibition in [7] was -2.22%; in [8] it was 2.34%; in assay [9] it was 15.6%; in [10] it was 2.51%.
On to `COc1ccc2cc(-c3c(-c4ccncc4)nc(-c4ccc(S(C)(=O)=O)cc4C)n3C)ccc2c1`, for which the inhibition in [1] was -3.68%; in assay [2] it was 0.26%; in assay [3], -1.72%; in assay [4], -0.32%; in [5], -1.32%; in [6], -1.15%. For the same molecule, the inhibition turned out to be 1.63% in assay [7], 3.38% in assay [8], 4.84% in [9] and 1.58% in assay [10].
